Experimental data: PubChem BioAssay (NCATS)
Values joined by “and” are separate entries in the source; they are usually repeats but may differ in a detail not shown here. Equal values may be shown once. Results filed as inconclusive are left out. Active and inactive are the calls of the source. Unless noted, calls come from the whole dose curve; as a rule, active = well fitted curve in either direction with a large enough effect (not every such curve was filed as active); inconclusive = small, poorly fitted or top-dose-only effect, or another doubt; inactive = flat fitted curve, though single readings scatter.

Tests used:
[1] = AP1 Signaling Pathway (AID 357);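 note: ME-180 reporter cells stimulated with EGF at its EC50 level; % is set by controls: 0 for no effect and ±100 for the full control effect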
Summary of the method: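 In this screen, ME-180 cells in Opti-MEM with 0.5% dialyzed FBS received EC50 EGF and compound titrations for 5 h. AP-1 reporter beta-lactamase was detected via CCF4 ratio, giving AC50 for positive and negative modulators.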

[2] = NFAT Signaling Pathway (AID 444); details: Jurkat NFAT-bla M1, carbachol, beta-lactamase ratio, 5 h;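 note: carbachol stimulus at about its EC50 of 1 µM final; % is set by controls: 0 for no effect and ±100 for the full control effect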
Summary of the method: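 Read-out: CCF4 FRET ratio (460 nm/530 nm) after 1 h RT dye loading, used for %activity and AC50 from titration series. Cells: Jurkat NFAT-β-lactamase/M1 line, treated with compound plus 1 uM carbachol for 5 h, 37 °C.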

[3] = Stat Signaling Pathway (AID 446);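 note: ME-180 cervical cancer cells given 40 pM IL-6 alongside compound; SIE-controlled beta-lactamase reporter measured as 460/530 nm FRET emission ratio; % is set by controls: 0 for no effect and ±100 for the full control effect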
Summary of the method: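 ME-180 SIE-bla cells; overnight plating; cpd + IL-6 40 pM, 5 h, 37 C; LiveBLAzer 2.5 h RT; 460/530 nm emission ratio. Normalized to 300 pM IL-6 and 125 nM JAK inhibitor controls.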

[4] = target: Cytochrome P450 1A2 (Homo sapiens) (UniProt P05177); experiment: p450-cyp1a2 (AID 410; calls by dose curve; note: potency is the fitted concentration of half-maximal effect;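 for activity change, negative = inhibition: -100% = full effect of reference inhibitor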)
Summary of the method: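 Inhibition was calculated relative to 57 uM furafylline (full inhibition). The reaction used human CYP1A2 at 20nM with Luciferin-ME at its Km, 100uM, driven by an NADPH-regenerating system for 60 min at room temperature.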

[5] = target: Glucocorticoid receptor (Homo sapiens) (UniProt P04150); experiment: GR-GFP Redistribution (AID 450;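 active = compounds whose dose series gives a full or clear partial fitted curve of increased nuclear translocation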; note: potency is the fitted concentration of half-maximal effect); details: U2OS GR-GFP nuclear translocation, laser cytometry, 2 h
[6] = target: Glucocorticoid receptor (Homo sapiens) (UniProt P04150); experiment: GR-EFC Redistribution (AID 451; calls by dose curve; note: potency is the fitted concentration of half-maximal effect); details: CHO-K1 GR-EFC translocation, beta-gal luminescence, 2 h
Summary of the method: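 Translocation of GR-ED fusion to nuclear EA restores b-gal, read by luminescence after 1 h room-temperature detection. Engineered CHO-K1 biosensor cells, 1,000/well, exposed 2 h at 37 C to titrations up to 46 uM final.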

[7] = target: Mitogen-activated protein kinase 10 (Mus musculus) (UniProt Q61831); experiment: JNK3 AlphaScreen Assay (AID 530);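 note: kinase came from lysate of stimulated human HepG2 cells; signal reports phosphorylation of biotinylated GST-cJun 1-79 at Ser73 with 10 µM ATP; % is set by controls: 0 for no effect and ±100 for the full control effect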
Summary of the method: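 Room-temperature AlphaScreen kinase assay; pre-activated HepG2 lysate as JNK3 source, biotin-GST-cJun(1-79) substrate, 10 uM ATP, compound 15 min preincubation.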

[8] = Cell Viability - BJ (AID 421; calls by dose curve;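 note: potency is the fitted concentration of half-maximal effect; cells exposed to compound for 40 hours at 37 °C before readout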); details: BJ fibroblast viability, qHTS
Summary of the method: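 Luminescent ATP signal (CellTiter-Glo, 20 min at room temperature) served as the read-out of viable BJ cells after 40 hours of compound treatment. Responses were scaled between DMSO and 100 uM tamoxifen, and AC50 values were obtained by Hill modeling.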

[9] = Cell Viability - Jurkat (AID 426;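 active = dose-dependent loss of cell ATP signal giving a full or clear fitted curve, ranked by lower potency value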;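 note: potency is the fitted concentration of half-maximal effect; cells exposed to compound for 40 hours at 37 °C before ATP read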); details: qHTS
Summary of the method: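 Seed 5000 Jurkat E6-1 cells/well; add compound; incubate 40 hr at 37 °C; add CellTiter-Glo; wait 20 min at room temperature; read luminescence. Fit concentration-response with Hill equation for AC50.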

[10] = Cell Viability - Hek293 (AID 427;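 active = compounds whose dose-response curve shows a full or clear partial loss of cell viability, called from curve shape rather than a numeric limit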;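 note: potency is the fitted concentration of half-maximal effect; cells exposed to compound for 40 hours at 37 °C before reading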); details: qHTS
Summary of the method: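 Luminescent ATP read-out (CellTiter-Glo, 20 min RT) after 40 hr compound exposure at 37 °C in complete medium. Signal normalized to DMSO (basal) and 100 uM tamoxifen (100% inhibition); concentration-response fitted with the standard Hill equation to give AC50.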

[11] = Cell Viability - HepG2 (AID 433; calls by dose curve;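 note: potency is the fitted concentration of half-maximal effect; potency for ATP loss meaning cytotoxicity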); details: qHTS
Summary of the method: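 Read-out is luciferase-based quantitation of cellular ATP as a measure of viable HepG2 cells after 40 h treatment at 37 °C. Signal decrease is scaled between DMSO-only and 100 uM tamoxifen controls, with AC50 fitted by the Hill equation.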

[12] = Cell Viability - MRC5 (AID 434; calls by dose curve;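 note: potency is the fitted concentration of half-maximal effect; cells exposed to compound for 40 hours at 37 °C; potency reflects cytotoxicity seen as loss of intracellular ATP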); details: MRC5 lung fibroblast viability, qHTS
Summary of the method: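 qHTS cytotoxicity in human lung fibroblast MRC5 cells; 40 hr treatment, 37 °C; cellular ATP by luciferase luminescence; DMSO = 0%, 100 uM tamoxifen = 100% inhibition; Hill-fit AC50.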

[13] = Cell Viability - SK-N-SH (AID 435; calls by dose curve;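 note: potency is the fitted concentration of half-maximal effect; compound exposure lasted 40 h at 37 °C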); details: SK-N-SH neuroblastoma cell viability qHTS
Summary of the method: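 Luminescent ATP signal served as the viability read-out after 40 hours of compound treatment of human neuroblastoma SK-N-SH cells. Concentration-response data, scaled between DMSO and 100 uM tamoxifen, gave AC50 values by standard Hill modeling.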

[14] = Cell Viability - N2a (AID 540; active = well fitted curve in the direction sought with a large enough effect; an effect the other way counts as inactive or inconclusive;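 note: cells exposed to compound for 40 h at 37 °C; plate controls were DMSO alone for no effect and tamoxifen control for full effect; nearly all actives have a fitted effect of over 45% in size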)
Summary of the method: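 First, 1500 N2a cells per well incubate 5 hr at 37 °C; next, compounds are added and incubated 40 hr at 37 °C; finally CellTiter-Glo is added and luminescence read after 20 min, with AC50 derived by Hill modeling.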

[15] = Cell Viability - NIH 3T3 (AID 541; active = well fitted curve in the direction sought with a large enough effect; an effect the other way counts as inactive or inconclusive;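 note: plate controls were DMSO alone for no effect and tamoxifen positive control for full effect; nearly all actives have a fitted effect of over 25% in size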); details: NIH 3T3 cell viability, qHTS; at 92.2 µM (top of the series)
Summary of the method: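 AC50 values reflect concentration-dependent loss of intracellular ATP in NIH 3T3 cells after 40 hr treatment in complete culture medium, quantified by luciferase-based luminescence.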

[16] = Cell Viability - HUV-EC-C (AID 542; active = well fitted curve in the direction sought with a large enough effect; an effect the other way counts as inactive or inconclusive; note: % is set by controls: 0 for no effect and ±100 for the full control effect; nearly all actives have a fitted effect of over 35% in size)
Summary of the method: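 Decrease in cellular ATP, quantified by luciferase luminescence, reflects toxicity in normal human vascular endothelial HUV-EC-C cells given compound for 40 hr in complete culture medium. Values are AC50s from concentration-response curves.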

[17] = Cell Viability - H-4-II-E (AID 543; active = well fitted curve in the direction sought with a large enough effect; an effect the other way counts as inactive or inconclusive; note: % is set by controls: 0 for no effect and ±100 for the full control effect; nearly all actives have a fitted effect of over 35% in size)
Summary of the method: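 Here, cytotoxicity is measured in the rat hepatoma line H-4-II-E as loss of intracellular ATP after 40 hr compound treatment, detected by luciferase luminescence.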

[18] = Cell Viability - SH-SY5Y (AID 544; active = well fitted curve in the direction sought with a large enough effect; an effect the other way counts as inactive or inconclusive;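 note: 0% = DMSO alone and -100% = 100 µM tamoxifen; nearly all actives have a fitted effect of over 55% in size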)
Summary of the method: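 Cytotoxicity is scored as a concentration-dependent fall in intracellular ATP in human SH-SY5Y cells treated 40 hr in complete culture medium. Potency is expressed as AC50 from a Hill equation fit.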

[19] = Cell Viability - Renal Proximal Tubule (AID 545; active = well fitted curve in the direction sought with a large enough effect; an effect the other way counts as inactive or inconclusive;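 note: 0% = DMSO only and -100% = 100 µM tamoxifen; nearly all actives have a fitted effect of over 40% in size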)
Summary of the method: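 Luminescent ATP signal (CellTiter-Glo) served as the viability read-out after 40 hr compound exposure of freshly isolated rat proximal tubule cells at 37 °C. Concentration-dependent ATP loss was fitted with the Hill equation to give AC50.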

[20] = Cell Viability - Mesenchymal (AID 546; active = well fitted curve in the direction sought with a large enough effect; an effect the other way counts as inactive or inconclusive;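 note: cells exposed to compound for 40 hours before reading; 0% = DMSO only and -100% = 100 µM tamoxifen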)
Summary of the method: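 AC50 values reflect the drop in intracellular ATP in a human kidney mesenchymal line derived from normal glomeruli. Treatment lasts 40 hr at 37 °C in complete medium, and the signal comes from CellTiter-Glo luminescence.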

Sequence of Cytochrome P450 1A2 (Homo sapiens) (P05177 whole entry, looked up): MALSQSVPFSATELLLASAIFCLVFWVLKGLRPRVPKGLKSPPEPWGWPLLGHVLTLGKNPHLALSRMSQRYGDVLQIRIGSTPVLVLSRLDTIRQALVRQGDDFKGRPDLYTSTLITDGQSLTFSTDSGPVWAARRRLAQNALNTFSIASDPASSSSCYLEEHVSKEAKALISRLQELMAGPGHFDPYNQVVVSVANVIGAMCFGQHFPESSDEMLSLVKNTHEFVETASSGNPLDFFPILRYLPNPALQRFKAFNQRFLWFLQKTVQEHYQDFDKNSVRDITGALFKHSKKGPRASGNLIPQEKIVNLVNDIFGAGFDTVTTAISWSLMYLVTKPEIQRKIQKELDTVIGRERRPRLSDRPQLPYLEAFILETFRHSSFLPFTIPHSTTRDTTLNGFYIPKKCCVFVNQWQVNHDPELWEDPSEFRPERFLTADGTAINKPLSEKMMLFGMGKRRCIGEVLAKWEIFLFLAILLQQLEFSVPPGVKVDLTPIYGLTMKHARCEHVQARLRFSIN
Sequence of Glucocorticoid receptor (Homo sapiens) (P04150 whole entry, looked up, the tested form may be a part): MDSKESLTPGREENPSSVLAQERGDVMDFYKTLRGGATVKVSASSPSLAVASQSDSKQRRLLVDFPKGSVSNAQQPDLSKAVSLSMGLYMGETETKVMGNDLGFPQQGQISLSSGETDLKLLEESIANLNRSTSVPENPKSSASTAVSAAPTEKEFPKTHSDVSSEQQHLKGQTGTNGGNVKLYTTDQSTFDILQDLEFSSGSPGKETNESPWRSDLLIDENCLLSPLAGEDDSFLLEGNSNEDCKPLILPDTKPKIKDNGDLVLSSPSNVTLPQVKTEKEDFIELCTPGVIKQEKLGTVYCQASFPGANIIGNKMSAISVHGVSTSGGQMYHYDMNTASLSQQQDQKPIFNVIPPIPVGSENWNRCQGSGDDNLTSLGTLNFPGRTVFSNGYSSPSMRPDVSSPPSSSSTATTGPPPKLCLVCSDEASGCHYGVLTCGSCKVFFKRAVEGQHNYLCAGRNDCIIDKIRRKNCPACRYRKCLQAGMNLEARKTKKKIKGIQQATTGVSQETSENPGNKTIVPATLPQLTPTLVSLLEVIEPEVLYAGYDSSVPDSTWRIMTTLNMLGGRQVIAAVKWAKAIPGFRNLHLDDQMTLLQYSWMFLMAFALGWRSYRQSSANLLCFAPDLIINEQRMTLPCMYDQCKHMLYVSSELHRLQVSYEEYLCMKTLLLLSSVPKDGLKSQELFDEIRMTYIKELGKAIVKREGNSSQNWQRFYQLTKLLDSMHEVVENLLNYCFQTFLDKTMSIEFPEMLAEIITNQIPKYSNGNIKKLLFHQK

[N-]=[N+]=CC(=O)OC[C@H](N)C(=O)O
inactive: outcome [1] | activity change, negative = inhibition ([2]; at 17.2 µM (top of the series)) -1.72% | outcome [3]

O=c1[nH]oc2c1CCNC2
inactive: outcome [1] | Potency [4] | activity change, negative = inhibition ([2]; at 17.2 µM (top of the series)) -9.07% | activity change, negative = inhibition ([2]; at 38 µM (top of the series)) 9.6% | outcome [3] | Potency [5] > 46 µM and > 20.6 µM | Potency [6] > 46 µM and > 20.6 µM | outcome [7]

CCCC(C)(COC(N)=O)COC(N)=O
inactive: Potency [8] > 92 µM | Potency [9] > 92 µM | Potency [10] > 92 µM | Potency [11] > 92 µM | Potency [12] > 92 µM | Potency [13] > 92 µM | outcome [14] | activity change, negative = cytotoxicity [15] -19.1% | Potency [16] | Potency [17] | Potency [18] | outcome [19] | outcome [20]

COc1c2c(cc3c1OCO3)CCN(C)C2
active: Potency [4] 2 µM
inactive: outcome [1] | activity change, negative = inhibition ([2]; at 17.2 µM (top of the series)) -27% | outcome [3] | Potency [5] > 20.6 µM | Potency [6] > 20.6 µM | outcome [7]

CC(C)c1cccc(C(C)C)c1O
inactive: outcome [1] | Potency [8] > 92 µM | Potency [9] > 92 µM | Potency [10] > 92 µM | Potency [11] > 92 µM | Potency [12] > 92 µM | Potency [13] > 92 µM | activity change, negative = inhibition ([2]; at 17.2 µM (top of the series)) -3.69% | activity change, negative = inhibition ([2]; at 38 µM (top of the series)) 7.25% | outcome [3] | outcome [7] | outcome [14] | activity change, negative = cytotoxicity [15] 4.32% | Potency [16] | Potency [17] | Potency [18] | outcome [19] | outcome [20]

O=P1(N(CCCl)CCCl)NCCCO1 (stereo not given)
inactive: outcome [1] | Potency [4] | Potency [8] > 92 µM | Potency [9] > 92 µM | Potency [10] > 92 µM | Potency [11] > 92 µM | Potency [12] > 92 µM | Potency [13] > 92 µM | activity change, negative = inhibition ([2]; at 38 µM (top of the series)) 4.3% | Potency [5] > 46 µM | Potency [6] > 46 µM | outcome [7] | outcome [14] | activity change, negative = cytotoxicity [15] 2.35% | Potency [16] | Potency [17] | Potency [18] | outcome [19] | outcome [20]

C[N+]1(C)[C@@H]2CC(OC(=O)[C@H](CO)c3ccccc3)C[C@H]1[C@@H]1O[C@@H]12 (stereo not given in full)
inactive: outcome [1] | outcome [3] | Potency [5] > 20.6 µM
active: activity change, negative = inhibition ([2]; at 17.2 µM (top of the series)) -68.4%

C[C@]1(O)CC[C@H]2[C@@H]3CCC4=CC(=O)CC[C@]4(C)[C@@]3(F)[C@@H](O)C[C@@]21C
inactive: Potency [8] > 92 µM | Potency [9] > 92 µM | Potency [10] > 92 µM | Potency [11] > 92 µM | Potency [12] > 92 µM | Potency [13] > 92 µM | outcome [7] | outcome [14] | Potency [16] | Potency [17] | Potency [18] | outcome [19] | outcome [20]
